From PubChem
Shiga toxin inh: Shiga toxin inhibition; inhibition, % at 38.7 µM; Vero cells, Shiga toxin protein synthesis inhibition reporter; 9.2% of 290,000 active; in the data active = inhibition mostly above about 28%, no sharp cut-off; inactive = mostly below about 43%
Pf growth 48h: inhibits P. falciparum growth in the first generation, 48 h. P. falciparum luciferase growth in erythrocytes, 48 h. Potency, µM (doses to about 28.7 µM), most hits filed as inhibitors. 5.9% of 310,000 active. AID 504832
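Parasite viability was followed by luminescence of a genomically integrated firefly luciferase. Cultures held 0.1% parasitemia at 2% hematocrit (final), incubated under 5% CO2 at 37 C.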
Pf growth 96h: inhibits malaria parasite growth, 96 h. P. falciparum luciferase reporter growth, 96 h. Potency, µM (titrated, usually from 28.7 µM), actives largely listed as inhibitors. 6.9% of 320,000 active. AID 504834
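Two-generation exposure (96 h) targets delayed-death phenotype. Reporter parasites carrying integrated firefly luciferase, in red cells at 2% hematocrit and 0.05% parasitemia final, kept at 37 C, 5% CO2; luminescence loss indicates inhibition.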
NS1 function inh: influenza NS1 inhibition | Potency, µM (series often up to 46.1 µM) | AID 2326 | 0.4% of 270,000 active; calls by dose curve; also: actives are rising curves; nearly all actives have a fitted effect of over 50% in size
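Growth recovery, yeast-based: influenza A NS1 expressed in S. cerevisiae causes slow growth, and suppressors are detected by OD600. The parent strain without NS1 is used as positive control.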
CHX counter: counter-screen hit for Shiga toxin inhibitors, cycloheximide | cell reporter, cycloheximide protein synthesis inhibition counterscreen | max response, % | 12% of 300,000 active; in the data active = max response mostly above about 13%, no sharp cut-off; inactive = mostly below about 14%; also: read at 38.3 µM for the half of the compounds with a filed dose
FBPA Giardia inh: Giardia lamblia aldolase inhibition | AID 2451 | purified Giardia FBPA | Potency, µM (top dose mostly 59.6 µM), most hits filed as inhibitors | 0.71% of 290,000 active | A8B2U2; also: nearly all actives have a fitted effect of over 55% in size
Target sequence (A8B2U2 whole entry, looked up): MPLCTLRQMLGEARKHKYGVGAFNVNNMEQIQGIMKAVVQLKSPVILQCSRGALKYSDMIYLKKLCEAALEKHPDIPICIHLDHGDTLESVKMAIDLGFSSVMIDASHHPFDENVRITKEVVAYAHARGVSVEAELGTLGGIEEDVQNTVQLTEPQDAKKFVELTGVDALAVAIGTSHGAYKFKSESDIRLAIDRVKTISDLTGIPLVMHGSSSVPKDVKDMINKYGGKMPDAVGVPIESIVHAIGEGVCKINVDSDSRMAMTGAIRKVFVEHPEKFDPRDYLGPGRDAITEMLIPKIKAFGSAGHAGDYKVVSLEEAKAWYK
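Giardia FBPA (40 nM reagent) was preincubated 10 min at RT with compound (up to 57.5 uM final), then substrate plus GAPDH/TPI/NAD/arsenate coupling system with diaphorase/resazurin was added; resorufin fluorescence (525/598 nm) was read after 20 min.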
Of the large screens only hits and unclear results are named; the others gave an inactive call. Most compounds without a hit are left out; they make up all but 21% or so of the library. Unless noted, calls follow the shape of the dose curve; as a rule, active = well fitted curve in the direction sought with a large enough effect; inconclusive = small, poorly fitted or top-dose-only effect, or another doubt; inactive = no such curve, though single readings can be large; an effect the other way counts as inactive or inconclusive.

CC(=O)Nc1ccc(S(=O)(=O)N2CCN(CCN3CCOCC3)CC2)cc1Cl	Pf growth 48h 2.1µM
COc1ccc2[nH]cc(/C=N/NS(=O)(=O)c3ccc(C)cc3)c2c1	none
O=C(NC1CCN(C(=O)N2c3ccccc3Sc3ccccc32)CC1)c1ccco1	Pf growth 48h 1.65µM, Pf growth 96h inconclusive
C[C@@]12CCC3c4ccc(OS(=O)(=O)O)cc4CCC3C1CCC2O (some centres undefined)	none (no result: Shiga toxin inh, Pf growth 48h, Pf growth 96h, NS1 function inh, CHX counter)
CCCc1ccc2oc(C(=O)N3CCN(CCC(N)=O)CC3)c(C)c2c1	Pf growth 96h inconclusive
Cc1onc(-c2ccccc2)c1C(=O)OCC(=O)N(C)c1c(N)n(Cc2ccccc2)c(=O)[nH]c1=O	Pf growth 48h inconclusive, Pf growth 96h 12µM (no result: Shiga toxin inh, NS1 function inh, CHX counter, FBPA Giardia inh)
CCOc1cccc(=O)c2c(C)n(Cc3ccco3)c(C)c12	Pf growth 48h 9.28µM, Pf growth 96h inconclusive, FBPA Giardia inh inconclusive
S=C(NC1CCCCC1)N1CCN(C2CCCCC2)CC1	none
COc1ccc2c(c1)CCc1c(C(=O)NCc3cccnc3)noc1-2	CHX counter 12, FBPA Giardia inh inconclusive
C=CCOc1ccc(CNc2nccs2)cc1OC	Shiga toxin inh 22, Pf growth 96h inconclusive, CHX counter 26
C=CCOc1ccc(C2=NOC(C(=O)Nc3ccc4c(c3)OCCO4)C2)cc1 (centres undefined)	none
Cc1cc(C(C)(C)C)cc(C)c1C(=O)O	none
CCNc1ncc2nc(-c3ccc(OC)cc3)c(=O)n(Cc3ccc(F)cc3)c2n1	none (no result: Shiga toxin inh, Pf growth 48h, Pf growth 96h, NS1 function inh, CHX counter)
CCC(C)NC(=O)c1ccc(CN2CCc3ccccc3C2)cc1 (centres undefined)	none
O=C(CN1CCCCC1)Nc1ccc(S(=O)(=O)N2CCCCCC2)cc1	Pf growth 48h inconclusive (no result: Pf growth 96h)
COc1ccc(-c2c[n+]3c(n2-c2ccccc2)SCC3)cc1OC	Pf growth 48h 1.3µM, Pf growth 96h inconclusive (no result: NS1 function inh)
C/C(=N\NC(=O)c1nnn(-c2nonc2N)c1CN(C)c1ccccc1)c1ccccn1	Pf growth 48h 13µM, Pf growth 96h 5.2µM
Cc1ccc2nc(SC(C)C(=O)N3CCCC3)[nH]c2c1 (centres undefined)	Shiga toxin inh 57, CHX counter 25
CC(C)c1ccc(N2CC(C)(C)C2=O)cc1	Shiga toxin inh 74, CHX counter 29 (no result: NS1 function inh)
CCCn1c(N2CCN(CC(=O)c3c(C)n(C)c4ccccc34)CC2)nc2c1c(=O)[nH]c(=O)n2C	Pf growth 48h 0.0828µM
CCn1c(SCC(=O)N(C)c2c(N)n(Cc3ccccc3)c(=O)[nH]c2=O)nc2ccccc21	none
CS(=O)(=O)c1ccc2nc(NC(=O)c3ccc(NS(=O)(=O)c4cccc([N+](=O)[O-])c4)cc3)sc2c1	Pf growth 48h inconclusive, Pf growth 96h inconclusive
Cn1ncc(Cl)c1C(=O)Nc1sc2c(c1C(N)=O)CCC2	none
Cc1ccc(S(=O)(=O)Nc2cccc(S(=O)(=O)N3CCCC3)c2)cc1C	none (no result: Shiga toxin inh, NS1 function inh, CHX counter, FBPA Giardia inh)
CCOC(=O)c1c(C)oc2c1c1c(c3ccccc32)OCN(Cc2ccccn2)C1	Shiga toxin inh 88.5, CHX counter 34.7, FBPA Giardia inh inconclusive
CC(OC(=O)c1cccc(-n2cnnn2)c1)C(=O)Nc1ccc(F)cc1Cl (centres undefined)	none (no result: Shiga toxin inh, NS1 function inh, CHX counter, FBPA Giardia inh)
O=C(Nc1ccc(NC(=O)c2ccc([N+](=O)[O-])cc2[N+](=O)[O-])cc1)c1ccco1	Pf growth 48h inconclusive
Oc1ccc(Br)cc1-c1cc(-c2ccc(Cl)cc2)n[nH]1	Shiga toxin inh 93, Pf growth 48h 1.2µM, CHX counter 22 (no result: Pf growth 96h)
COc1cc(CCC(=O)OCC(=O)N(CC(C)C)C2CCS(=O)(=O)C2)cc(OC)c1OC (centres undefined)	none (no result: Shiga toxin inh, NS1 function inh, CHX counter, FBPA Giardia inh)
C/C(=N\Nc1ccc(F)cc1)c1ccncc1	CHX counter 24
CC(C)(C)c1ccc(/C=C/C(=O)N2CCCCC2)cc1	Shiga toxin inh 81.5, Pf growth 96h inconclusive, CHX counter 51.0
C=C(C)CSc1nc2sc3c(c2c(=O)n1-c1ccc(OC)cc1)CCN(C)C3	Pf growth 48h 1.9µM, Pf growth 96h 1µM
FC(F)Sc1ccc(-n2cc(-c3ccccc3)[n+]3c2CCC3)cc1	Pf growth 48h 1.2µM, Pf growth 96h 0.66µM, NS1 function inh inconclusive
CCOC(=O)c1cc2occc2n1Cc1c(F)cccc1Cl	none (no result: Pf growth 96h)
O=C(Cc1ccccc1)Nc1ccc(CN2CCOCC2)cc1	Shiga toxin inh 81, CHX counter 31
CCOc1ccc(CCNC(=O)c2cc(C)nn2-c2ccccc2)cc1	none
COc1ccc(-c2cc(=O)oc3c(C)c(OCC(=O)NCC4CCC(C(=O)O)CC4)ccc23)cc1 (centres undefined)	Pf growth 96h 13µM
O=C(NCCc1ccc(F)cc1)NC12CC3CC(CC(C3)C1)C2	Shiga toxin inh 120, CHX counter 64
O=C(OCC#CCSc1nnc(-c2ccccc2)o1)c1ccco1	none
CCOC(=O)CSc1nc2sc3c(c2c(=O)n1-c1ccc(OC)cc1)CCN(C)C3	Pf growth 48h 1.9µM, Pf growth 96h 1.5µM
Cc1nc(SC(C)C(=O)c2c(N)n(C)c(=O)n(C)c2=O)c2c(C)c(C)sc2n1 (centres undefined)	Pf growth 96h inconclusive (no result: Shiga toxin inh, NS1 function inh, CHX counter, FBPA Giardia inh)
CCCCC(=O)N/C(N)=N/c1nc2ccccc2o1	Shiga toxin inh 35.8, CHX counter 42.9
Cc1ccc(NC(=O)c2cccnc2)cc1C	Pf growth 96h inconclusive, CHX counter 19 (no result: Shiga toxin inh)
COc1ccc(C(=O)Nc2cc(OC)cc3cccnc23)cc1	none
Cc1nc(COc2ccccc2Cl)sc1-c1ccnc(N)n1	Shiga toxin inh 49.0, CHX counter 19.3
CCOC(=O)N1CCC(NC(=O)Cn2cc3c(n2)CCC(C)C3)CC1 (centres undefined)	none
Cc1ccc(Cn2ccc(NC(=O)c3nn(C)cc3Cl)n2)cc1	Shiga toxin inh 91.6, CHX counter 38.5
CC(=O)c1ccc(N2CCN(C(=S)NCCCN(C)C)CC2)cc1	Pf growth 48h inconclusive, Pf growth 96h inconclusive (no result: NS1 function inh)
CCOc1ccc(NC(=O)CSc2nc3ccccc3nc2N2CCOCC2)cc1	Pf growth 48h inconclusive, Pf growth 96h 12µM
C=Cn1ccnc1P(=S)(c1ccc(N(C)C)cc1)c1nccn1C=C	Pf growth 96h inconclusive
O=C(CC1C(=O)NCCN1Cc1ccccc1C(F)(F)F)NCCN1CCOCC1 (centres undefined)	none
CC1(C)CC(=O)C2=C(C1)NC(=O)CC2c1ccccc1F (centres undefined)	none
C/C=C\C(=O)Nc1cccc(C2=NOC3(C2)C[C@@H](C(N)=O)N(C(=O)CC(c2ccccc2)c2ccccc2)C3)c1 (some centres undefined)	Pf growth 48h 10µM, Pf growth 96h 13µM
